Experimental data reported in paper PMC7826789 (International Journal of Molecular Sciences, 2021).

Columns and labels:
Settings in all cases: Compound Concentration (nM):1000
[1] = system: NEK3
[2] = system: NEK4
[3] = system: NEK5
[4] = system: NEK6
[5] = system: NEK7
[6] = system: NEK9
[7] = system: T1, NIK
T1 construct: gene MAP3K14

[8] = system: T2, NIM1
T2 construct: gene MGC42105

[9] = system: NLK
[10] = system: T3, OSR1
T3 construct: gene OXSR1

[11] = system: PAK1
[12] = system: PAK2
[13] = system: PAK3
[14] = system: PAK4
[15] = system: PAK6
[16] = system: PAK7
[17] = system: T4, PCTK1
T4 construct: gene CDK16

[18] = system: T5, PCTK2
T5 construct: gene CDK17

[19] = system: T6, PCTK3
T6 construct: gene CDK18

[20] = system: PDGFRA
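Note: KINOMEscan scanMAX binding as percent activity remaining versus control; lower means stronger binding.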

Row | Structure (SMILES) | Percent Control [1] | Percent Control [2] | Percent Control [3] | Percent Control [4] | Percent Control [5] | Percent Control [6] | Percent Control [7] | Percent Control [8] | Percent Control [9] | Percent Control [10] | Percent Control [11] | Percent Control [12] | Percent Control [13] | Percent Control [14] | Percent Control [15] | Percent Control [16] | Percent Control [17] | Percent Control [18] | Percent Control [19] | Percent Control [20]
1 | NS(=O)(=O)c1ccc(N/N=C2\C(=O)Nc3ccc(-c4cnco4)cc32)cc1 [GW276655] | 96% | 99% | 72% | 77% | 82% | 79% | 37% | 84% | 100% | 100% | 87% | 82% | 100% | 95% | 76% | 88% | 1.4% | 76% | 100% | 79%
2 | COc1cc2ncnc(Nc3ccc4c(cnn4Cc4ccccc4)c3)c2cc1OC.Cl [GW282449A] | 100% | 100% | 100% | 100% | 96% | 100% | 100% | 100% | 100% | 100% | 100% | 100% | 30% | 100% | 100% | 100% | 100% | 100% | 100% | 83%
3 | NS(=O)(=O)c1ccc(N/N=C2\C(=O)Nc3ccc(C(=O)NCc4ccncc4)cc32)cc1 [GW300657X] | 84% | 89% | 92% | 97% | 62% | 64% | 95% | 72% | 96% | 75% | 100% | 100% | 63% | 100% | 81% | 87% | 0.2% | 22% | 68% | 27%
4 | COc1cc(C=NNc2ncnc3c2cnn3-c2ccccc2)ccc1O [GW513184X] | 100% | 100% | 76% | 82% | 100% | 100% | 92% | 100% | 100% | 100% | 100% | 100% | 50% | 100% | 100% | 100% | 29% | 38% | 84% | 63%
5 | CN(C)c1cc2c(Nc3ccc4c(cnn4Cc4ccccc4)c3)ncnc2cn1 [GW282974X] | 77% | 99% | 48% | 27% | 78% | 88% | 86% | 74% | 90% | 100% | 89% | 79% | 26% | 98% | 87% | 88% | 87% | 100% | 100% | 100%
6 | COc1ccc(COc2ccc(Cc3cnc(N)nc3N)cc2OC)cc1 [GW632580X] | 97% | 77% | 100% | 95% | 77% | 85% | 94% | 86% | 100% | 100% | 100% | 100% | 62% | 100% | 92% | 100% | 84% | 100% | 73% | 91%
7 | CN1CCN(C(=O)c2ccc(NC(=O)Nc3ccc(N(C)c4ccnc(Nc5ccc(CS(C)(=O)=O)cc5)n4)cc3)cc2)CC1.Cl [GW830263A] | 66% | 85% | 82% | 100% | 93% | 62% | 100% | 99% | 80% | 98% | 92% | 50% | 0% | 46% | 92% | 67% | 76% | 91% | 96% | 2%
8 | C[C@@H](Oc1cc(-n2cnc3ccc(OC4CCN(C)CC4)cc32)sc1C(N)=O)c1ccccc1Cl [GSK579289A] | 92% | 79% | 63% | 100% | 69% | 19% | 82% | 51% | 100% | 100% | 100% | 84% | 0% | 100% | 75% | 74% | 94% | 94% | 86% | 54%
9 | CCS(=O)(=O)c1ccc(OC)c(Nc2ncc(-c3cccc(F)c3)o2)c1 [GW621970X] | 100% | 100% | 95% | 100% | 100% | 100% | 93% | 100% | 100% | 100% | 100% | 100% | 100% | 100% | 100% | 100% | 100% | 100% | 81% | 49%
10 | C/C(Nc1ccc(S(N)(=O)=O)cc1)=C1/C(=O)Nc2ccccc21 [GW335962X] | 96% | 77% | 97% | 100% | 95% | 95% | 78% | 86% | 87% | 94% | 82% | 80% | 64% | 89% | 85% | 100% | 23% | 100% | 78% | 6.1%
